Bioassay records deposited in PubChem BioAssay by Buhrlage Lab, Dana-Farber Cancer Institute and Novartis Institutes for BioMedical Research (Cambridge, Mass).
USP17 inh: blocks human USP17 ubiquitin-rhodamine cleavage; 47,000 tested, 6.5% active; purified USP17, Ub-rhodamine cleavage fluorescence, 3 h; AID 1645855; inhibition, % at 50 µM; A8MUK1
Target sequence (A8MUK1 whole entry, looked up): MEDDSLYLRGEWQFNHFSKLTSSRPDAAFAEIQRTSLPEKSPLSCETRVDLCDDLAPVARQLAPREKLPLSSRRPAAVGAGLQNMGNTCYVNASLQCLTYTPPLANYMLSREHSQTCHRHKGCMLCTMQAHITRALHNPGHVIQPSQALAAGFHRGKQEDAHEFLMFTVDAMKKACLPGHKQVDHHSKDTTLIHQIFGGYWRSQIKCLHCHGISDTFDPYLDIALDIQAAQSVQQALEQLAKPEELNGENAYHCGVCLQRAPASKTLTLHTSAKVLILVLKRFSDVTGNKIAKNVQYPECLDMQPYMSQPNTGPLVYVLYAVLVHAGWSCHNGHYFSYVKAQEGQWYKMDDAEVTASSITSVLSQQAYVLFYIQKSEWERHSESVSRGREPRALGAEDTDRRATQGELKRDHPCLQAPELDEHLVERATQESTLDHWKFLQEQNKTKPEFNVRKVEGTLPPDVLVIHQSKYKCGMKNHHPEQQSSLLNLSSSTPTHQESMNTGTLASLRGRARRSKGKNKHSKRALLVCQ
USP30 inh: inhibitors of human USP30 deubiquitinase | purified USP30, Ub-rhodamine cleavage fluorescence | inhibition, % at 25 µM | 47,000 tested, 5.3% active | AID 1645860
USP28 inh: blocks human USP28 ubiquitin-rhodamine cleavage | Q96RU2 | 47,000 tested, 3% active | AID 1645857 | purified USP28, Ub-rhodamine cleavage fluorescence, 30 min | inhibition, % at 25 µM
Starred values were filed as active, the others as inactive; nt = not tested or not shown. Hits are enriched below; roughly 11% of the tested compounds scored in any of these assays. Rule as the data show it: active = inhibition above about 30%; inactive = the rest.

SMILES	USP17 inh	USP30 inh	USP28 inh
Cc1ccc(-c2nc(-c3cccc(-c4ccnn4C)c3)no2)cc1F	-10	-1	-5
O=C(Nc1ccccc1F)c1sccc1Oc1ccc([N+](=O)[O-])cc1F	45*	40*	17
Cc1ccc(NC(=O)c2ccn(COc3ccc(Cl)c(C)c3)n2)nc1	34*	22	-6
COc1ccc(-c2csc3ncn(CC(=O)NCc4ccccc4)c(=O)c23)cc1	-94	-227	-66
Cc1nc(N2CCCCC2)cc(N2CCN(C(=O)Nc3cc(Cl)ccc3C)CC2)n1	-17	-13	-7
Cc1ccccc1NC(=O)N1Cc2c(CN3CCCCC3)nn(C)c2C1	-17	26	3
O=C(COC(=O)c1cccc(S(=O)(=O)N2CCCC2)c1)NCc1ccc2c(c1)OCO2	20	-12	3
CCn1ccc2ccn(CC(=O)NCc3ccc4c(c3)OCO4)c(=O)c21	-5	-5	-7
O=C(C1CCCC1)N1CCC(c2nc3c(nnn3Cc3cccc(Cl)c3)c(=O)[nH]2)CC1	7	26	15
CCOC(=O)c1ccc(NC(=O)c2c(N3CCCC3=O)c3cc(F)ccc3n2C)cc1	6	20	6
O=C(Nc1cccc(S(=O)(=O)N2CCCC2)c1)c1ccc(OCC2CCCO2)cc1 (stereo unspecified)	10	19	36*
Cc1ccc(NC(=O)CCc2nnc3c(=O)n(-c4ccc(C)c(C)c4)ccn23)cc1	8	8	5
CC1Cc2ccccc2N1C(=O)Cn1c(CC(=O)N2CCCC2)nc2ccccc21 (stereo unspecified)	-16	2	-9
O=C(CSc1nnc(-c2ccncc2)o1)N1CCCc2ccccc21	1	32*	6
O=C(Nc1cc(Cl)ccc1NCc1ccccc1)c1cc(=O)[nH]c2ccccc12	-22	-100	-16
Cn1ccc(CN2CCN(c3ccccc3)CC2)cc1=O	-47	6	-1
Cc1cnn(CC2CCCN2Cc2nc(-c3ccoc3)no2)c1 (stereo unspecified)	-34	-92	-49
Cc1ccc(NC(=O)c2cc3ccccc3o2)nc1	-2	-7	5
O=C1N[C@H](Cc2c[nH]c3ccccc23)C(=O)N[C@H]1Cc1c[nH]c2ccccc12	22	36*	12
CNC(=O)c1cnn2c(C3CCCCN3C(=O)c3ccccc3)ccnc12 (stereo unspecified)	-3	7	-5
Cc1ccccc1NC(=O)C(NS(=O)(=O)c1ccc2c(c1)OCCO2)C(C)C (stereo unspecified)	40*	7	0
Cc1nccnc1CCC1COCCN1C(=O)c1n[nH]c2ccccc12 (stereo unspecified)	-29	-68	-25
Cc1cc2nc(Oc3cccc(C(F)(F)F)c3)c3ccccc3n2n1	35*	49*	17
Cc1ccc2c(c1)[nH]c1c(=O)n(Cc3cccnc3)cnc12	31*	24	20
CC1CN(S(=O)(=O)c2ccc(F)cc2)Cc2ccccc2N1C (stereo unspecified)	-3	-1	-6
SMILES	USP17 inh	USP30 inh	USP28 inh
CC(C)CCNC(=O)c1ccc2c(=O)nc3c(-c4ccccc4F)n[nH]n3c2c1	8	3	7
O=C(Nc1ccc2c(c1)OCCO2)c1ccc(N2CCCC2=O)cc1	35*	67*	45*
O=C(Cc1coc2cc3c(cc12)CCC3)NC(Cc1ccccc1)c1nc2ccccc2[nH]1 (stereo unspecified)	47*	-8	-11
O=C(Nc1cc(C(F)(F)F)cc(C(F)(F)F)c1)c1ccc(-c2ccccn2)s1	19	41*	12
NCCC(=O)N1CCC2(CC1)OC(=O)N(Cc1ccccc1)c1ccccc12	-11	-4	13
Cn1ncc(-c2nc(-c3ccc(Cl)cc3)cs2)c1NC(=O)NC(=O)c1c(F)cccc1F	53*	nt	nt
Cc1ccc(NC(=O)Cn2c(C)ccc(NC(=O)Nc3cccc(C)c3)c2=O)cc1	-2	-20	-4
Cc1cnc(CN2CCCC2c2noc(C3CC3)n2)cn1 (stereo unspecified)	-45	-51	-23
Cc1cc2cc(CNC(=O)Cc3cccc4ccccc34)ccc2[nH]1	40*	-41	-8
Cc1ccc(NC(=O)c2cc(NC(=O)Cc3ccccc3)ccc2N2CCCCC2)cc1Cl	nt	-94	-23
COc1ccc(CNC(=O)c2ccc(N3C(=O)[C@@H]4Cc5ccccc5CN4C3=O)cc2)cc1	-13	-7	-16
Cc1cccc(CNC(=O)CCN2C(=O)c3cccnc3Sc3ccccc32)c1	nt	22	10
O=C(Nc1cnn(-c2ncncc2N2CCOCC2)c1)Nc1ccccc1F	-8	0	-1
Cc1nn2c(S(=O)(=O)N(C)Cc3ccccc3)c(C)nc2s1	1	-57	8
CCN1CCCC1CN(Cc1cc2cc(OC)ccc2[nH]c1=O)C(=O)NCc1ccccc1 (stereo unspecified)	53*	-41	-11
CC(=O)Nc1ccc(NC(=O)C2(c3ccccc3)CC2)cc1	-5	4	-7
COc1ccccc1C(=O)N1CCCCC1c1nnc(-c2cnc(C)cn2)o1 (stereo unspecified)	8	18	9
CC(C)CC(=O)N[C@H]1C[C@H]2CN(Cc3ccccc3)c3ccccc3CN2C1	-111	-342	-76
COc1cc(-c2cc(-c3ccccc3Br)nc(N)c2C#N)cc(OC)c1OC	-7	-40	-22
CCCNC(=O)c1cc(OCc2ccc(C)cc2)nc2ccccc12	3	15	1
CCc1nc(SCC(=O)N2CCCc3ccccc32)c2oc3ccccc3c2n1	40*	-1	3
COc1ccc(OC)c(NC(=O)CSc2ncnc3nc[nH]c23)c1	nt	24	4
